PubChem BioAssay AID624296 (National Center for Advancing Translational Sciences (NCATS), 2012)
The campaign covered roughly 350,000 compounds. About 9,900 (2.8%) were called active. Inconclusive results (about 15%) are left out. This excerpt belongs to a sample that is enriched for actives. Unmarked numbers belong to inactive results. The call rests on the fitted dose curve; in most records, active means well fitted activation curve with a large enough effect; inconclusive means small, poorly fitted or top-dose-only effect; inactive means no such curve, though single readings can be large or run the other way.

experiment: A quantitative high throughput screen for small molecules that induce DNA re-replication in MCF 10a normal breast cells.; further: nearly all actives have a fitted effect of over 50% in size; on activity, positive = re-replication: % of control where 0% means no effect; settings: MCF 10A DNA re-replication, Hoechst nuclear intensity, 48 h; series mostly up to 46.1 µM; activity, positive = re-replication: at the top concentration
Potency means the concentration at half of the fitted maximal effect.

SMILES | activity, positive = re-replication [%] | Potency
CCOC(=O)/C=c1\s/c(=C\c2ccc(C#N)cc2)c(=O)n1CC(=O)Nc1cccc(C)c1C | – | 2.91 µM (active)
CCc1ccccc1OCC(=O)Nc1ccc(C)c(S(=O)(=O)N2CCCCCC2)c1 | 3.74 | –
O=C(OCC(=O)N1CCc2ccccc21)c1ccc([N+](=O)[O-])cc1 | 0.345 | –
Cc1ccc(C(=O)NCCNC(=O)c2cnccn2)cc1 | -3.55 | –
COC(=O)c1ccccc1NC(=O)CSc1nc2c(c(=O)[nH]1)CCC2 | -2.45 | –
CCOc1ncccc1C(=O)OCC(=O)Nc1cccc(S(=O)(=O)N2CCCCCC2)c1 | 16.2 | –
CCCN(CCC)S(=O)(=O)c1cc2c(cc1Br)CCN2C(=O)CC | – | 18.4 µM (active)
COC(=O)c1ccc(CNC(=O)c2ccc(S(=O)(=O)N3CCCCCC3)cc2)cc1 | 3.13 | –
CCOc1ccc(C(=O)NC2CCN(C(=O)Nc3ccccc3OC)CC2)cc1 | 0.507 | –
O=c1[nH]c(NCCO)nnc1Cc1ccc(Cl)cc1 | -14.8 | –
CN(C)/N=C/c1cn(-c2ccccc2)nc1-c1cccnc1 | 0.925 | –
CN1C(c2ccc(F)cc2)=CS/C1=C(/C#N)c1nnc2n1-c1ccccc1SC2 | 14.1 | –
CN(/N=C/c1ccccc1)C(=S)c1ccccc1 | 0.402 | –
COc1ccc(S(=O)(=O)N2CCOCC2)cc1NC(=O)CSc1nnc(NC2CC2)s1 | 0.0251 | –
CCC(C)N1C(=O)S/C(=C/c2ccc(Sc3nc4ccccc4[nH]3)o2)C1=O (stereo not drawn) | – | 8.2 µM (active)
COCCN(Cc1ccccc1)C(=O)Cc1ccc(S(=O)(=O)N2CCOCC2)s1 | -9.64 | –
Cc1cccc(NC(=O)c2ccc3c(=O)n(CC4CCCO4)c(=S)[nH]c3c2)c1 (stereo not drawn) | 2.75 | –
CCn1c(=S)[nH]c2sc3c(c2c1=O)CCCCC3 | 7.93 | –
O=C(Nc1cc(S(=O)(=O)N2CCOCC2)ccc1N1CCOCC1)c1c(F)cccc1Cl | 5.34 | –
COc1cccc(NC(=O)COc2cccnc2[N+](=O)[O-])c1 | -7.21 | –
COc1ccc(C2(CNC(=O)Cc3ccc(OC)c(OC)c3)CCCC2)cc1 | 3.5 | –
CCOC(=O)c1c(C)[nH]c(C)c1S(=O)(=O)N(C)CC(=O)Nc1ccccc1C | -2.08 | –
CCN(CC(=O)Nc1c(F)cccc1F)C(=O)Cc1cccs1 | -4.02 | –
Cc1nn(Cc2ccc(Cl)cc2)c(Cl)c1/C=N/NC(=O)CNc1ccccc1F | – | 16.4 µM (active)
CCOC(=O)c1c(-c2ccccc2)oc2cc(Br)c(O)c(C=O)c12 | – | 2.91 µM (active)

SMILES | activity, positive = re-replication [%] | Potency
CCOC(=O)C1=C(C)Nc2sc(C(=O)c3ccc(Br)cc3)c(N)c2C1c1ccc(C(=O)OC)cc1 (stereo not drawn) | – | 2.91 µM (active)
COc1ccc(CNc2c(CO)cnc3c2cnn3C)cc1 | – | 14.6 µM (active)
CCCCN1CC(CO)Oc2cccc(F)c2S1(=O)=O (stereo not drawn) | -9.57 | –
C[C@H](CO)N1C[C@H](C)[C@H](CN(C)CC2CC2)Oc2ccc(NC(=O)CCN3CCOCC3)cc2C1=O | 0.189 | –
COc1cc(CC(=O)Nc2nc(-c3ccc(F)c(F)c3)cs2)cc(OC)c1OC | 0.443 | –
CCCCSc1nc2ccccc2[nH]1 | -11 | –
CCC1=NN2C(=N)/C(=C/c3cc(C)n(-c4ccccc4)c3C)C(=O)N=C2S1 | 11.7 | –
COc1cc2c(cc1OC)CN(C(=O)c1cc(=O)c3ccccc3o1)CC2 | – | 10.3 µM (active)
CCOC(=O)C1=C(c2ccc(OC)cc2)C(=O)c2ccccc2C1=O | – | 2.91 µM (active)
CCOc1cc2ccccc2cc1C(=O)Nc1ccccn1 | 5.04 | –
O=[N+]([O-])c1cccc(C=NN=Cc2ccccc2O)c1 | 10.8 | –
Cc1cccc(NC(=O)CN2CCN(CC(=O)NCC3(N4CCCCC4)CCCCC3)CC2)c1C | 1.93 | –
O=C(NCc1ccccc1)C1=C[C@@H](C2CCCCC2)C[C@@H](OCc2ccc(CO)cc2)O1 | – | 18.4 µM (active)
CCOC(=O)[C@H]1[C@H]2COc3cc(OC)ccc3[C@@H]2N2C(=O)CN(Cc3ccc(Cl)cc3)C(=O)[C@@]12C | -15.2 | –
NC1=NOC(=O)C1C1CCCCC1 (stereo not drawn) | 6.94 | –
CCCCc1ccc(NS(=O)(=O)c2cccc(C(=O)N3CCCN(C)CC3)c2)cc1 | 23.7 | –
O=C(N/N=C\c1cc2c(cc1Cl)OCO2)c1ccc(Br)s1 | – | 5.8 µM (active)
O=C(NOCc1ccccc1)c1cccc([N+](=O)[O-])c1 | 1.13 | –
CCN1CCN(C(=O)c2ccccc2N(C)S(=O)(=O)c2ccc(C)cc2)CC1 | -2 | –
O=C1C=CN2CCCC2CC1 (stereo not drawn) | 3.86 | –
CCNc1nc(-c2cc3ccccc3o2)cs1 | 12.7 | –
CN(c1ccc2nc3ccccc3c(=O)n2n1)C1CCCCC1 | -2.71 | –
Cc1nnc(NC(=O)Nc2ccc(Cl)c(Cl)c2)s1 | 0.674 | –
Cc1cccc(-n2ncc(Cl)c(Cl)c2=O)c1 | – | 3.26 µM (active)
CC(NC(=O)COC(=O)c1ccc2ccccc2n1)c1ccccc1 (stereo not drawn) | -2.2 | –

SMILES | activity, positive = re-replication [%] | Potency
Cc1c(/C=N/N2C(=O)C3C4C=CC(C4)C3C2=O)c2ccccc2n1C (stereo not drawn) | 15.9 | –
O=C(N/N=C/c1cccnc1)c1cc2ccccc2cc1O | -15.4 | –
CN(c1ccccc1)S(=O)(=O)c1cc(C(=O)OCC(=O)N2CCN(C(=O)c3ccco3)CC2)ccc1Cl | 1.62 | –
CCOC(=O)C1(Cc2cccc(OC)c2)CCN(Cc2csc(C(C)=O)c2)CC1 | – | 8.2 µM (active)
CC1CCN(C(=O)c2ccc(S(=O)(=O)Cc3cc(F)ccc3F)c([N+](=O)[O-])c2)CC1 | – | 18.4 µM (active)
O=C1OC(Cc2ccccc2)C(c2ccccc2)C1=O (stereo not drawn) | 11.9 | –
CCOC(=O)C1CCN(c2ncnc3c2oc2ccc(Br)cc23)CC1 | – | 20.6 µM (active)
CCCc1cc(=O)[nH]c(SCC(=O)Nc2ccc(S(=O)(=O)N3CCCC3)cc2)n1 | 6.91 | –
COc1ccc(S(=O)(=O)N2CCOCC2)cc1NC(=O)CC1CC2CCC1C2 (stereo not drawn) | -6.11 | –
CCCCn1c(N)c(N(CCC(C)C)C(=O)COC(=O)c2ccc(CC)cc2)c(=O)[nH]c1=O | 14 | –
O=C(NCCCN1CCOCC1)c1cn(-c2ccccc2)nc1-c1ccc(F)cc1 | 10.2 | –
CCc1nnc(NC(=O)c2sc3nc(C)cc(COC)c3c2N)s1 | 12.4 | –
Cc1cccc(NC(=O)c2sc(-c3ccccc3)nc2-c2ccc([N+](=O)[O-])cc2)c1 | -1.51 | –
COc1ccc(/C=N/NC(=O)c2ccc3c(c2)OCCO3)c(OC)c1 | 9.16 | –
Cc1cccc(OCc2nnc(SCc3nc4cc(C(F)(F)F)ccc4c(=O)[nH]3)o2)c1 | – | 5.8 µM (active)
O=C(Cn1cnc2c(OCc3ccccc3)ncnc21)NCCCn1ccnc1 | -1.32 | –
CCOC(=O)c1cnc(SCC(=O)Nc2ccccc2C(=O)OC)nc1N | 16.1 | –
COc1ccc(CNC(=O)COC(=O)C2=Cc3ccccc3OC2)cc1 | – | 18.4 µM (active)
COc1ccc(NC(=O)CNC(=O)Cc2ccccc2)cc1OC | 2.51 | –
O=C(O)C(CCc1ccccn1)c1ccccc1 (stereo not drawn) | -18.4 | –
Nn1c(SCC(=O)Nc2nccs2)nnc1-c1ccco1 | -0.773 | –
Cc1ccc(OCCC(=O)Nc2ccc(S(=O)(=O)Nc3nccs3)cc2)cc1 | 8.62 | –
CCOC(=O)C(NC(=O)CC(C)C)(Nc1sc2c(c1C(N)=O)CCCC2)C(F)(F)F (stereo not drawn) | -2.86 | –
CC1CCCCC1NCC(=O)Nc1ccccc1C(=O)Nc1ccccc1 (stereo not drawn) | 6.18 | –
CCC(=O)Nc1ccc(Nc2nc(Cl)nc(Nc3ccc(NC(=O)CC)cc3)n2)cc1 | 0.0779 | –

SMILES | activity, positive = re-replication [%] | Potency
c1csc(-c2nc(-c3ccncc3)no2)c1 | -4.42 | –
Cc1ccc(C(=O)OCC(=O)NCc2cc(C)c(O)c(C)c2)cc1S(=O)(=O)N1CCCCC1 | -4.83 | –
CCN(CC)S(=O)(=O)c1ccc(Cl)c(NC(=O)c2ccncc2)c1 | 0.731 | –
O=c1c(-c2ccccc2)coc2cc(O)ccc12 | -13.7 | –
CCN(CC)S(=O)(=O)c1ccc(CNC(=O)CN2C(=O)NC3(CCc4ccccc43)C2=O)cc1 (stereo not drawn) | 5.09 | –
CCCCn1c(=O)c(C(C)=O)c(O)c2ccccc21 | 5.82 | –
COc1ccc(Cl)cc1C=CC=NNC(=O)c1ccncc1 | 0.633 | –
COc1ccc2nc(Nc3nc(-c4ccncc4)cs3)sc2c1 | 7.45 | –
O=C1C=C(c2cc(C(F)(F)F)cc(C(F)(F)F)c2)C[C@@H](c2ccc3c(c2)OCO3)C1 | -4.9 | –
CCN(CC(=O)Nc1ccc(OC)cc1)C(=O)CSCc1ccc(C)cc1 | 4.68 | –
COc1ccc(NC(=O)CN(C)CC(=O)Nc2cccc(C(F)(F)F)c2)cc1 | 0.322 | –
COc1ccc(S(=O)(=O)N2CCN(CC(=O)N3c4ccccc4CC3C)CC2)cc1OC (stereo not drawn) | 6.54 | –
CCOC(=O)c1[nH]c2c(c1-c1ccccc1)C(=O)CC(c1ccc(Cl)cc1)C2 (stereo not drawn) | 15.6 | –
CC(=O)N/N=C/c1cc2c(cc1[N+](=O)[O-])OCO2 | -33.2 | –
COc1ccc(S(=O)(=O)Nc2cccc3c2O[C@H](CN(C)S(=O)(=O)c2ccc(OC)cc2)[C@@H](C)CN([C@H](C)CO)C3=O)cc1 | -0.847 | –
N#Cc1cccc(NC(=O)COC(=O)c2ccccc2C(=O)c2ccc(Cl)c([N+](=O)[O-])c2)c1 | – | 2.91 µM (active)
Cc1cc(NC(=O)c2cc3ccccc3o2)no1 | 1.92 | –
Cc1cc2nc(C(F)(F)F)cc(-c3cccs3)n2n1 | – | 0.92 µM (active)
CCN(CC)c1ccc(/C=N/Nc2nc(C)cc(=O)[nH]2)cc1 | 8.42 | –
COc1ccc(-c2csc(-c3cccs3)n2)cc1OC | 17.5 | –
O=C(N/N=C/c1ccc2c(c1)OCO2)C(=O)N1CCCC1 | 14.4 | –
Cc1cc(C)nc(N/N=C/c2ccncc2)n1 | -13.2 | –
COc1cc(/C=C/C(=O)OCC(=O)c2ccccc2)cc(OC)c1OC | -2.78 | –
